Assay results as given in PubChem BioAssay AID720566 (Broad Institute, 2013).
Entries with a potency or affinity are not part of this list.

The compounds below were run against Protein disulfide-isomerase A6 (Homo sapiens) (UniProt Q15084) (assay: inhibitors of ERp5-mediated insulin aggregation, dose response, biochemical, turbidity, absorbance 650 nm, cherry-picked samples (AID 720566;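 further: negative values mean less insulin aggregation so ERp5 inhibition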)). Settings: Recombinant ERp5 insulin aggregation; series mostly up to 35 µM; activity change, negative = inhibition: at the top concentration;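 active means in all runs, an absorbance decrease of 25% or more of the average positive control decrease; inconclusive means runs conflict, with both active and inactive results; inactive means all runs inactive, opposite-direction effects included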.
Protein disulfide-isomerase A6 (Homo sapiens), sequence (Q15084 whole entry, looked up): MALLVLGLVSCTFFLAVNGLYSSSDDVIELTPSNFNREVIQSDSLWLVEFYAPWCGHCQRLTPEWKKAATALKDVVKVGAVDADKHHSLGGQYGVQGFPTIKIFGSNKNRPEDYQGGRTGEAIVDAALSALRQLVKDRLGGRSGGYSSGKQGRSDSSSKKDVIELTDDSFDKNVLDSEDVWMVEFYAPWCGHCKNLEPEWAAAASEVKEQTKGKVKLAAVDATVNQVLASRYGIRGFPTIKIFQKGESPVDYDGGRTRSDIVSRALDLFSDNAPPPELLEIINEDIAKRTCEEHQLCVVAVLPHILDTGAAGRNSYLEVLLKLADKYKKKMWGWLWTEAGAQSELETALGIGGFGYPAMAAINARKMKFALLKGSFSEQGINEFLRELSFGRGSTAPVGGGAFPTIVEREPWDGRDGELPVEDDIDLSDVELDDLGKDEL

Activity change, negative = inhibition, inactive:
C[C@@H]1CN([C@@H](C)CO)C(=O)Cc2cc(NC(=O)Cc3ccccc3)ccc2O[C@@H]1CN(C)C(=O)Nc1ccc(C(F)(F)F)cc1 1.83%
C[C@@H]1CN([C@H](C)CO)C(=O)Cc2cc(NS(=O)(=O)c3ccc(F)cc3)ccc2O[C@@H]1CN(C)S(=O)(=O)c1cn(C)cn1 -5.88%
C[C@@H]1CCCCO[C@@H](CN(C)C(=O)CCC(F)(F)F)[C@H](C)CN([C@@H](C)CO)C(=O)c2cc(NS(=O)(=O)c3ccc(Cl)cc3)ccc2O1 5.59%
COC(=O)[C@]1(C)N[C@H](CN(C)S(=O)(=O)c2ccc(OC(F)(F)F)cc2)[C@@H]2C(=O)N(C)C(=O)[C@@H]21 2.15%
Cn1c(COc2ccccc2)nnc1SCC(=O)Nc1nnc(C2CC2)s1 20%
CC(C)C#Cc1ccc2c(c1)O[C@@H](CN(C)C(=O)C1CC1)[C@@H](C)CN([C@@H](C)CO)S2(=O)=O -7.81%
COc1ccc2c3c([nH]c2c1)[C@H](CO)N(C(=O)c1ccc(F)cc1)CC31CCN(C(=O)Nc2cccc(F)c2)CC1 7.81%
COc1ccc2c3c([nH]c2c1)[C@@H](CO)N(C(=O)C1CCCC1)CC31CCN(C(=O)NC(C)C)CC1 4.34%
C[C@@H]1CN([C@@H](C)CO)C(=O)c2cc(NC(=O)Nc3ccc4c(c3)OCO4)ccc2O[C@@H]1CN(C)Cc1ccc(C(=O)O)cc1 -9.55%
C[C@@H]1CN([C@H](C)CO)C(=O)c2cccc(NC(=O)Nc3ccc4c(c3)OCO4)c2O[C@H]1CN(C)Cc1ccc(Oc2ccccc2)cc1 7.45%
O=C(C[C@@H]1C[C@H]2c3cc(NC(=O)C4CCC4)ccc3O[C@H]2[C@@H](CO)O1)NCC(F)(F)F 0.372%
CCC1(CC)NC(=O)N(CC(=O)OC(C)C(=O)Nc2ccc(NC(C)=O)cc2)C1=O (centres undefined) 8.27%
O=C(C[C@H]1C[C@H]2c3cc(NC(=O)CC4CC4)ccc3O[C@H]2[C@@H](CO)O1)NCc1ccc(-c2ccccc2)cc1 -10.3% [at 30 µM]
C[C@H](CO)N1C[C@H](C)[C@H](CN(C)Cc2cccc(F)c2)Oc2ncc(Br)cc2C1=O 2.02%
COCC(=O)N(C)C[C@H]1Oc2cc(C#CC(C)(C)O)ccc2S(=O)(=O)N([C@@H](C)CO)C[C@H]1C -2.23%
C[C@@H]1CN([C@@H](C)CO)S(=O)(=O)c2ccc(C#Cc3cccnc3)cc2O[C@H]1CN(C)C(=O)CN(C)C 0.482%
CC(C)CC#Cc1ccc2c(c1)O[C@@H](CN(C)C(=O)c1ccccn1)[C@@H](C)CN([C@@H](C)CO)S2(=O)=O -13.4%
COc1ccc2c3c([nH]c2c1)[C@@H](CO)N(Cc1nccs1)CC31CN(C(=O)C2CCCC2)C1 3.38%
CCC(=O)Nc1ccc2c(c1)C(=O)N(C)[C@@H]1CC[C@@H](CC(=O)NCC3CC3)O[C@@H]1CO2 1.25%
C[C@@H]1CN([C@H](C)CO)C(=O)c2cc(NC(=O)Nc3cccc4ccccc34)ccc2O[C@@H]1CN(C)C(=O)Nc1cccc2ccccc12 10.4%
C[C@H]1CN([C@@H](C)CO)C(=O)c2cc(-c3cccc(C#N)c3)cnc2O[C@@H]1CN(C)Cc1cncnc1 1.3%
O=C(N/N=C1\CCCc2ccccc21)c1ccccc1Cl -19.1%
C[C@H](CO)N1C[C@H](C)[C@H](CN(C)Cc2ccc(C(F)(F)F)cc2)Oc2ccc(NC(=O)Nc3cccc4ccccc34)cc2CC1=O 7.63%
COc1ccc2c3c([nH]c2c1)[C@H](CO)N(C(=O)NC(C)C)CC31CN(C(=O)C2CCCC2)C1 -3.95%
COc1cccc(C(=O)OCC(=O)c2[nH]c(C)c(C(C)=O)c2C)c1 -24.1%
C[C@H](CO)N1C[C@H](C)[C@H](CN(C)Cc2cncnc2)Oc2ncc(-c3cccc(C#N)c3)cc2C1=O 1.45%
CCN(c1ccccc1)S(=O)(=O)c1ccc(OC)c(NC(=O)c2c(C)noc2C)c1 -6.23%
CCC(=O)Nc1ccc2c(c1)C(=O)N(C)[C@H]1CC[C@@H](CC(=O)NCC3CC3)O[C@@H]1CO2 1.25%
CCCNC(=O)C[C@@H]1C[C@H]2c3cc(NC(=O)CC4CC4)ccc3O[C@H]2[C@H](CO)O1 3.18%
O=C(CN1C(=O)NC2(CCCC2)C1=O)Nc1cc(C(F)(F)F)ccc1N1CCCCC1 13.5%
O=C(c1cccc(F)c1)N1CCCCN2[C@H](C1)[C@H](c1ccc(-c3ccccc3)cc1)[C@@H]2CO 10.4%
C[C@@H]1CCCCO[C@@H](CN(C)C(=O)CCC(F)(F)F)[C@@H](C)CN([C@@H](C)CO)C(=O)c2cc(NS(=O)(=O)c3ccc(Cl)cc3)ccc2O1 6.89% [at 30 µM]
COC(=O)C[C@@H]1C[C@@H]2c3cc(NC(=O)Cc4ccncc4)ccc3O[C@@H]2[C@H](CO)O1 0.675%
C[C@@H]1CN([C@H](C)CO)C(=O)c2cc(-c3cccc(C#N)c3)cnc2O[C@H]1CN(C)Cc1cncnc1 1.45%
